PubChem BioAssay (NCI)
Compounds without any hit were thinned out: in the full panel of roughly 79,000, 15% have a hit. Cut-off read from the data, not from the text of the source: active = growth inhibition above about 70%; inactive = the rest.

How the values were obtained:
[1] = NCI Yeast Anticancer Drug Screen. Data for the rad50 strain (AID 155);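 note: 0% = growth of vehicle-only cultures of the same strain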; settings: S. cerevisiae rad50 strain growth inhibition; at 50.0 µM; hits give high values
Outline: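 Genetically altered yeast (DNA repair pathway); compound treatment; growth inhibition vs vehicle ctrl.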

[2] = NCI Yeast Anticancer Drug Screen. Data for the mec2-1 strain (AID 157); settings: S. cerevisiae mec2-1 strain, at 50.0 µM, hits give high values
Outline: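 Compounds were applied to mec2-1 yeast cells. Their growth was then compared with that of vehicle-treated cultures to give growth inhibition.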

[3] = NCI Yeast Anticancer Drug Screen. Data for the sgs1 mgt1 strain (AID 161);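 note: 0% = growth of cultures given vehicle only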; settings: S. cerevisiae sgs1 mgt1 strain, at 50.0 µM, hits give high values
Outline: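 Percent growth inhibition was derived by comparing compound-exposed mutant yeast with vehicle-exposed cultures. The strain carries alterations in DNA damage repair.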

[4] = NCI Yeast Anticancer Drug Screen. Data for the cln2 rad14 strain (AID 165);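 note: 0% = growth equal to vehicle treated cultures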; settings: S. cerevisiae cln2 rad14 strain, at 50.0 µM, hits give high values
Outline: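 Strain: cln2 rad14 yeast, altered in cell cycle control and DNA damage repair. Read-out: growth inhibition vs vehicle.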

[5] = NCI Yeast Anticancer Drug Screen. Data for the bub3 strain (AID 167); settings: S. cerevisiae bub3 mutant strain, at 50.0 µM, hits give high values
Outline: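 Yeast carrying a defined mutation is treated with each compound, and growth is compared with that of vehicle-exposed cells to give inhibition.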

[6] = NCI Yeast Anticancer Drug Screen. Data for the mlh1 rad18 strain (AID 175); settings: S. cerevisiae mlh1 rad18 strain growth inhibition; at 50.0 µM; hits give high values
Outline: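 A repair-deficient yeast strain is exposed to test compound, and growth is scored relative to vehicle-treated controls.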

Measured: growth inhibition

NC(Cc1cc(I)c(Oc2ccc(O)c(I)c2)c(I)c1)C(=O)O (stereo unspecified)
inactive: [1] -5.1% | [2] -1.35% | [3] -9.5% | [4] -27.5% | [5] -30.5% | [6] 33.4%

COc1ccccc1NC1Oc2cc3c(cc2C(c2cc(OC)c(OC)c(OC)c2)C1C)OCO3 (stereo unspecified)
inactive: [1] -16.4% | [2] -26.1% | [3] -1.25% | [4] -0.85% | [5] -2.8% | [6] -5.35%

N#CC(C#N)=CNc1ccccc1
inactive: [1] 5.4% | [2] -8.95% | [3] 7.5% | [4] -20.9% | [5] 9.7% | [6] 4.6%

O=c1/c(=C/c2ccccc2[N+](=O)[O-])sc2nnc(-c3cccnc3)n12
inactive: [1] 11.7% | [2] 6.45% | [3] 12.8% | [4] 21.1% | [5] 11.8% | [6] 1.4%

O=C1Cc2c(-c3ccccc3)cc(-c3ccccc3)nc2-c2ccccc2N1
inactive: [1] -4.2% | [2] 39.2% | [3] 39% | [4] 25.7% | [5] 29.2% | [6] 41.2%

O=CNCCc1ccc2c(c1)[nH]c1ccccc12
inactive: [1] 8.45% | [2] 16.1% | [3] 12.9% | [4] -11.3% | [5] -13.2% | [6] 20.6%

C#CCN(N=O)C(=O)NC(CCCCNC(=O)OCc1ccccc1)C(=O)OCc1ccccc1 (stereo unspecified)
inactive: [1] -8.65% | [2] -25.4% | [3] -7.75% | [4] -2.35% | [5] 14.2% | [6] 0.6%

O=C(O)c1ccc(-c2ccc(C(=O)O)cc2I)c(I)c1
inactive: [1] 25.2% | [2] 2.2% | [3] 6.25% | [4] -5.25% | [5] 0.15% | [6] 10%

CC12CC3(Nc4ccccc4C3(C)O)OC1(C)c1ccccc1N2 (stereo unspecified)
inactive: [1] 1.1% | [2] 9.35% | [3] 10.3% | [4] 1.25% | [5] -6.1% | [6] 17.5%

COc1ccc(NC2=CC(=O)c3ccccc3C2=O)cc1
inactive: [1] 0.4% | [2] 5.55% | [3] 4.1% | [4] -35% | [5] 18.2% | [6] -7.1%

Cc1cc(N(CCC#N)CCC#N)ccc1/C(N=Nc1ccc([N+](=O)[O-])cc1)=N\NC(=O)c1cc(Cl)ccc1O
inactive: [1] 18.9% | [2] 8.8% | [3] -5% | [4] 6.85% | [5] -26.4% | [6] 9.1%

O=NN(CCCl)C(=S)NC1CCCCC1
inactive: [1] 3.25% | [2] -0.15% | [3] 6.35% | [4] 7.2% | [5] -3.6% | [6] 47.8%

O=C(/C(=C\c1ccc(Cl)cc1)c1ccccc1)c1ccccc1
inactive: [1] -38% | [2] -29.5% | [3] 4.9% | [4] 5.95% | [5] -23.4% | [6] -16.1%

CCOC(=O)c1cn(CC)c2cc(-n3cccc3)c(F)cc2c1=O
inactive: [1] 46.6% | [2] 27.6% | [3] 48.1% | [4] 39.5% | [5] 27% | [6] 49.9%

N#CC1C2CCC(C2)C1CCCN (stereo unspecified)
inactive: [1] 18.4% | [2] -8.75% | [3] 6.55% | [4] -81.9% | [5] -8.05% | [6] -13.8%

CC(=O)NNC(=S)/N=C/C(C(=O)Nc1ccc([N+](=O)[O-])cc1)=C(\C)O
inactive: [1] -19.8% | [2] 4.4% | [3] -21.9% | [4] 15.8% | [5] 6.5% | [6] -4%

Nc1cccc(CC(=O)c2ccccc2)n1
inactive: [1] -4.3% | [2] -11% | [3] -7.9% | [4] -8.55% | [5] -3.05% | [6] -13.1%

O=S1(=O)c2ccccc2N2CCCc3cc(Cl)cc1c32
inactive: [1] -49.9% | [2] -23.1% | [3] -41.7% | [4] -3.35% | [5] -8.9% | [6] -4.15%

CN(C)CCC(/C=C/c1ccccc1)=N\Nc1ccccc1
inactive: [1] 19.6% | [2] -14.9% | [3] -11.9% | [4] 5.5% | [5] -12.8% | [6] 36.5%

c1ccc(C2CN3CCSC3=N2)cc1 (stereo unspecified)
inactive: [1] -30.4% | [2] -34.8% | [3] -19.1% | [4] 5.5% | [5] -12.2% | [6] -16.9%

COc1nc(C(=O)O)c(Cl)c(OC)c1Cl
inactive: [1] -34.6% | [2] -21.8% | [3] -40.5% | [4] -4.95% | [5] -39.6% | [6] -35%
